Screens deposited in PubChem BioAssay by National Center for Advancing Translational Sciences (NCATS).
G9a inh = qHTS Assay for Inhibitors of Histone Lysine Methyltransferase G9a | Histone-lysine N-methyltransferase EHMT2 (Homo sapiens), Q96KQ7 | G9a H3K9 monomethylation, AlphaScreen, 2 h | Potency, µM (titrated, usually from 102 µM), hits mostly inhibitors | actives 8.8% (n = 350,000); note: nearly all actives have a fitted effect of over 75% in size
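Chemiluminescent proximity detection of H3K9 monomethylation, read after 10 min bead incubation in the dark. Reaction: 20 nM G9a, 500 nM biotin-H3K9 peptide, 20 uM SAM cofactor, 2 h, room temperature, following 15 min enzyme-compound preincubation.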
JMJD2A Tudor inh = qHTS Assay for Inhibitors of JMJD2A-Tudor Domain | AID 504339, 2011 | Lysine-specific demethylase 4A (Homo sapiens), O75164 | AlphaScreen JMJD2A-Tudor / H3K4me3 peptide binding | actives 4.4% (n = 390,000) | Potency, µM (top dose mostly 114 µM), actives largely listed as inhibitors; note: nearly all actives have a fitted effect of over 50% in size
BAZ2B block = qHTS Assay for Inhibitors of BAZ2B. Bromodomain adjacent to zinc finger domain protein 2B (Homo sapiens), Q9UIF8. Potency, µM (doses to about 114 µM), usual class: inhibitors. AID 504333, 2011. AlphaScreen BAZ2B-H3K14Ac peptide displacement. actives 4.4% (n = 360,000); note: nearly all actives have a fitted effect of over 60% in size
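Multi-concentration screen (max 110 uM) measuring displacement of acetylated histone H3 peptide from BAZ2B by AlphaScreen, using 50 nM protein, 50 nM peptide and 10 ug/mL streptavidin donor plus Ni-chelate acceptor beads.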
GLS inhibitor = qHTS for Inhibitors of Glutaminase (GLS) | Glutaminase kidney isoform, mitochondrial (Homo sapiens), O94925 | GLS enzymatic activity, qHTS titration | Potency, µM (doses to about 45.5 µM), hits mostly inhibitors | actives 0.21% (n = 410,000)
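Assay buffer: 45 mM KH2PO4 pH 8.2, 0.02% Tween-20. hKGA acts on L-glutamine (1 mM solution added); product glutamate is reported by an oxidase/peroxidase Amplex Red coupling, with fluorescence taken at baseline and 30 min.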
L3MBTL1 inh = qHTS Assay for the Inhibitors of L3MBTL1. actives 0.66% (n = 230,000). Potency, µM (series often up to 57.1 µM), usual class: inhibitors. AID 485360, 2010. AlphaScreen L3MBTL1–H3K9me1 peptide binding. Lethal(3)malignant brain tumor-like protein 1 (Homo sapiens), Q9Y468; note: nearly all actives have a fitted effect of over 60% in size
Target sequence (Q9Y468 whole entry, looked up): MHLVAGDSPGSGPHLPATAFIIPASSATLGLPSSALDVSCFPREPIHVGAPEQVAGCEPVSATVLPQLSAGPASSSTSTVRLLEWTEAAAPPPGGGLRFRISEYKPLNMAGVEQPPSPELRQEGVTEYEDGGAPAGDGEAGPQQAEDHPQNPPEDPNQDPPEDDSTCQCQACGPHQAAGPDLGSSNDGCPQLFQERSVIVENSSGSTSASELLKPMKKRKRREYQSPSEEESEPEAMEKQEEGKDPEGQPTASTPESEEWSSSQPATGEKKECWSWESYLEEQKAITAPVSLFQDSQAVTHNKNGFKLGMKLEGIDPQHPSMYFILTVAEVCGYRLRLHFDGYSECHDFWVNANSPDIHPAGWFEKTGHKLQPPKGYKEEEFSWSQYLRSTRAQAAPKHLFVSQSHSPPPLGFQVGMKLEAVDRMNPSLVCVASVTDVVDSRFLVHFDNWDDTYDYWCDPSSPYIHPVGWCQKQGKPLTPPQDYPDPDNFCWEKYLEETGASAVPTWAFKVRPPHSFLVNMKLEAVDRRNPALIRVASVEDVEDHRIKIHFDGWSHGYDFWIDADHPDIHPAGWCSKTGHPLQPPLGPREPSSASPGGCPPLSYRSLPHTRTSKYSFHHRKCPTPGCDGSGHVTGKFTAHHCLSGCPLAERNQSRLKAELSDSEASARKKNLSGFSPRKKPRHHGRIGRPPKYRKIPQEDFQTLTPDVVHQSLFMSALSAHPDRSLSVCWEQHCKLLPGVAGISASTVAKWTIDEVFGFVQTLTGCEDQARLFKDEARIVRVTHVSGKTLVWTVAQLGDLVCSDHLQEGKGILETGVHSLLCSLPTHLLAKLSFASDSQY
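L3MBTL1 50 nM + b-AHA-H3(1-15)K9me1 75 nM, 30 min RT; compound added, 30 min RT; streptavidin donor/Ni-chelate acceptor beads 10 ug/mL each final, 30 min RT dark; AlphaScreen read.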
HP1b binding inh = HTS for Inhibitors of HP1-beta Chromodomain Interactions with Methylated Histone Tails; AID 540317, 2011; Chromobox protein homolog 1 (Homo sapiens), P83916; AlphaScreen HP1-beta / biotin-H3K9me3 peptide binding; Potency, µM (highest dose often 114 µM), usual class: inhibitors; actives 0.56% (n = 390,000); note: nearly all actives have a fitted effect of over 70% in size
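AlphaScreen: HP1-beta (50 nM) preformed 30 min with biotin-H3(1-18)K9me3 peptide (50 nM) in PBS pH 7.4, 0.01% Tween-20. Compound added for 30 min at RT, then streptavidin donor/nickel chelate acceptor beads (10 ug/mL) for 30 min.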
A number is an active result; – = inactive; ? = inconclusive; · = no result shown; ! = a repeat was not active; [ ] = remark or other dose. Rows were chosen to be rich in hits. Some 10% of all compounds tested hit in one or more screens of this group. Calls come from the whole dose curve; as a rule, active = well fitted curve in the direction sought with a large enough effect; inconclusive = small, poorly fitted or top-dose-only effect, or another doubt; inactive = no such curve, though single readings can be large; an effect the other way counts as inactive or inconclusive.

SMILES	G9a inh	JMJD2A Tudor inh	BAZ2B block	GLS inhibitor	L3MBTL1 inh	HP1b binding inh
O=S(=O)(Cc1ccccc1)N1CCN(Cc2ccccc2)CC1	–[12.7 µM]	–	–	–	–	–
S=c1[nH]nc2ccccn12	·	6.31µM	·	–	·	?
Cc1cccc(Oc2nc3ccccn3c(=O)c2/C=C(\C#N)c2nc3ccccc3s2)c1C	5.6µM	–	–	–	·	–
COC(=O)c1sccc1NC(=S)N1CCCCC1C (stereo not given)	?	–	–	–	·	–
O=[N+]([O-])c1ccc(O)c(C=NNc2ccc(S(=O)(=O)O)cc2)c1	·	79.4µM	·	–	·	–
COc1ccc([C@H]2C=C(C(=O)O)O[C@@H](OCCCCO)C2)cc1	–[12.7 µM]	56.2µM	?	–	·	–
COc1ccc(SCC(CC(C)C)N2CCN(CCc3ccccc3)CCC2=O)cc1 (stereo not given)	·	?	·	·	·	–
C[N+]1(C2CCC3CCC2C3O)CCCC1 (stereo not given)	11µM	–	50µM	–	–	–
CCOC(=O)c1cc2c(ccn2C)n1CC(=O)N1CCN(c2ccccc2)CC1	?	–	–	–	–	–
Cc1c2c(nc3ccccc13)CCC(C(C)(C)C)C2 (stereo not given)	50µM	–	–	–	–	–
CCOC(=O)N1CCN(C(=O)CCCn2c(=S)[nH]c3ccsc3c2=O)CC1	32µM	22µM	?	–	·	–
COc1ccc(C2=CC(c3ccc(F)cc3)n3nnnc3N2)cc1 (stereo not given)	–	–	–	–	–	–
Cc1ccc(N/C(=C\C(=O)c2ccccc2)C(=O)O)cc1	?	?	56.2µM	–	–	–
COc1cccc(NC(=O)CSCc2cc(=O)c3ccc(C)c(C)c3[nH]2)c1	–	–	–	–	·	–
COc1ccc(OC)c(C(=O)N2CCCC(Nc3ccc(F)cc3)C2)c1 (stereo not given)	·	–	–	–	·	–
O=C(Nc1ccccc1C(=O)OCc1cc(=O)n2nc(C3CC3)sc2n1)c1cccc(F)c1	–	–	–	–	·	–
c1coc(-c2nc3cc4ccccc4cc3nc2-c2ccco2)c1	·	7.9µM	·	·	·	7.9µM
N#CCCN(Cc1cccnc1)C(=S)NC(=O)c1ccc(S(=O)(=O)N2CCCC2)cc1	28.2µM	–	–	–	–	–
COc1cc(C2CC(=O)Oc3cc(C)c(Cl)cc32)cc(OC)c1OC (stereo not given)	–	·	·	·	·	·
Cc1cccc(N2CCN(C(=O)c3cnn(-c4ccccc4)c3C3CCN(C(=O)OC(C)(C)C)CC3)CC2)c1C	–	?	–	–	·	–
Cn1c(=O)[nH]c(=O)c2c1nc(Br)n2CCCc1ccccc1	–	·	–	·	·	·
N#Cc1nc(COc2ccc(F)cc2)oc1NCCCn1ccnc1	–[12.7 µM]	?	–	–	·	–
COc1ccc(NC(=O)c2c(N)c(C(=O)c3ccc(C)cc3)n3ccccc23)cc1OC	–	–	–	–	·	–
Cc1c(CNCc2ccc(OC(C)C)cc2)c(C(=O)O)c(C)n1Cc1ccc(Cl)cc1	–	–	–	–	·	–
O=C(O)CC(NS(=O)(=O)c1ccc(Br)cc1)c1ccco1 (stereo not given)	79µM	–	–	–	–	–
SMILES	G9a inh	JMJD2A Tudor inh	BAZ2B block	GLS inhibitor	L3MBTL1 inh	HP1b binding inh
COCc1cc(C)nc(SCC(=O)c2ccc(O)c(O)c2)c1C#N	10µM	22.4µM	–	?	–	–
CC(=O)c1ccc(NC(=O)CSc2nc(-c3ccccc3C)nc3c2c(=O)n(C)c(=O)n3C)cc1	?	–	–	–	·	–
COc1ccc(C(=O)Nc2ccc(S(=O)(=O)Nc3nccnc3OC)cc2)cc1	–	–	–	–	·	–
Cc1ccc(OCCSc2nc3ccccc3n2CC(=O)N2CCCCC2)c(C)c1	14µM	–	–	–	·	–
Cc1ccc(C2c3[nH]c4ccccc4c3CCN2C(=O)CCc2ccccc2)cc1 (stereo not given)	–	?	?	–	·	–
Cc1ccc(/C=C2\CCCC3=C2NC(=S)NC3c2ccc(C)cc2)cc1 (stereo not given)	8.9µM	?	?	?	–	–
O=c1c(N2CCOCC2)coc2ccccc12	3.5µM	–	–	–	–	–
CC(Nc1ccc2c(c1)OCCO2)C(=O)N1c2ccccc2CC1C (stereo not given)	?	?	40µM	–	·	–
Cn1cc(C(F)(F)F)nc1-c1ccc(OCC(O)CNCCOc2ccc(O)c(C(N)=O)c2)cc1 (stereo not given)	25µM!	–	–	–	·	–
O=C(COc1cccc(Cl)c1)N1CCC(c2nc3ccccc3o2)CC1	–	–	–	–	·	–
Cc1ccc(NC(=O)Nc2nnc(SCC(=O)N(C(C)C)C(C)C)s2)cc1	–	–	–	–	·	–
Cn1c(SCc2n[nH]c(=S)n2-c2ccccc2)nnc1-c1ccccc1	8.91µM	17.8µM	–	–	–	–
Cc1cc(-c2ccccc2)c2c(=O)n(-c3ccccc3)[nH]c2n1	11.2µM	–	?	–	?	–
COc1cccc(C2=NS(=O)(=O)N(C)C(C(=O)Nc3cccc(O)c3)=C2)c1	14.1µM	–	–	–	·	–
O=C(Cc1ccccc1F)OCC(=O)N1CCN(C(=O)c2ccco2)CC1	–	–	–	–	–	–
O=C(CNc1ccc2ccccc2c1)N/N=C/c1ccc(OC(=O)/C=C/c2ccco2)cc1	?	–	–	–	–	–
COc1cccc(/C=N/NC(=O)CCc2n[nH]c(=O)[nH]c2=O)c1O	–	–	–	–	–	–
c1ccc(CN2CCN(c3nc4ccccc4n4cnnc34)CC2)cc1	50µM	–	–	–	–	–
O=C1CCC(C(=O)N2CCCC(C(=O)c3ccc4ccccc4c3)C2)=NN1 (stereo not given)	?	–	–	–	·	–
CN1CCN(S(=O)(=O)c2ccc(NC(=S)NC(=O)c3ccccc3)cc2)CC1	?	–	?	–	·	–
COc1ccc(N2C(=O)c3cccc4c(N(C)CCO)ccc(c34)C2=O)cc1	–	–	–	–	–	–
COc1ccc(C(=O)C(c2ccccc2)N2CCOCC2)cc1 (stereo not given)	50µM	–	?	–	–	–
Cc1ccc(-c2nc3c4ccccc4n(CC(=O)N4CCN(c5ccccc5F)CC4)c(=O)n3n2)cc1	–	–	–	–	·	–
CCOc1ccc(C(c2nnnn2C(C)(C)C)N2CCN(C(=O)c3ccco3)CC2)cc1 (stereo not given)	–	–	–	–	·	–
